# Activity calls are given as the source filed them. How the source made its calls: active means hit-call score of the fitted dose curve at least 0.9, where 1 is the maximum; inactive means score below 0.9.
# Read-out: Vascular endothelial growth factor receptor 2 (Homo sapiens) (UniProt P35968)
# Test: BSK_4H_VEGFRII: BioMAP Diversity Plus: 4H Assay for Vascular endothelial growth factor receptor 2 (VEGFR2) Biomarker Activity (AID 2283031)
# Settings: primary human endothelial cells (HUVEC); actives raise or lower the signal
# Description: BSK_4H is a cell-based, multiplexed-readout assay that uses umbilical vein endothelium, a human vascular primary cell, with measurements taken at 24 hours after chemical dosing in a 96-well plate.BSK_4H_VEGFRII is an assay component measured in the BSK_4H assay. It measures VEGFRII antibody related to regulation of gene expression using ELISA technology.Data from the assay component BSK_4H_VEGFRII was analyzed into 1 assay endpoint. This assay endpoint, BSK_4H_VEGFRII, was analyzed with bidirectional fitting relative to DMSO as the negative control and baseline of activity. Using a type of binding reporter, gain or loss-of-signal activity can be used to understand changes in the signaling as they relate to the gene KDR. Furthermore, this assay endpoint can be referred to as a primary readout, because this assay has produced multiple assay endpoints where this one serves a signaling function. To generalize the intended target to other relatable targets, this assay endpoint is annotated to the kinase intended target family, where the subfamily is receptor tyrosine kinase.
# The levels of cell surface (or secreted, indicated by the prefix "s") biomarker endpoints were measured by ELISA. Overt cytotoxicity to cells in confluent adherent cultures (all systems other than the BT system) was assessed by measuring total protein levels using sulforhodamine B (SRB) staining in parallel cultures at the time of biomarker measurements, indicated as SRB endpoints. For proliferation assays for adherent cell types, individual cell types are cultured at sub-confluence and relative cell numbers quantified by SRB staining at time points optimized for each system (48 h: 3C and CASM3C systems; 72 h: BT and HDF3CGF systems; 96 h: SAg system). SRB was performed by staining cells with 0.1% SRB after fixation with 10% TCA and reading wells at 560 nm.Viability and proliferation of PBMC (T cells) was quantified by Alamar Blue reduction for the SAg and BT systems. For PBMC viability (referred to as PBMC Cytotoxicity within the assay endpoint names), cells were plated (75,000/well in a 96-well plate) and then chemical samples added for 1 h before addition of activators, SEB and TSST-1 (20 ng/mL final concentration each). Cells were incubated for 90 h. Then, Alamar Blue (20 uL/well) (Invitrogen, Cat DAL1100) was added for 6 h, and the plates were read with a fluorescence microplate reader at 546/580 nm (excitation/emission). For PBMC proliferation, cells were plated and activated as above but incubated for only 16 h prior to addition of Alamar Blue. Plates were read after 6 h.
Structure (SMILES),AC50,outcome
Nc1nc(Cl)nc2c1ncn2[C@H]1C[C@H](O)[C@@H](CO)O1,2.65 µM (active),
CCC(C)N(C)C(=O)c1cc2ccccc2c(-c2ccccc2Cl)n1 (stereo not given),,inactive
CCCCC(CC)COP(=O)(OCC(CC)CCCC)OCC(CC)CCCC (stereo not given),20 µM (active),
c1ccc2occc2c1,,inactive
CC(C)c1cccc(C(C)C)c1NC(=O)NS(=O)(=O)c1cc(C(C)(C)O)co1,,inactive
CCCCCCCC(=O)OC,,inactive
O=C1CCCCC1,,inactive
CC1=C(C)S(=O)(=O)CCS1(=O)=O,,inactive
O=C(NS(=O)(=O)/C=C/c1cccs1)c1ccc(F)cc1Br,,inactive
NC=O,,inactive
O=C(Oc1ccccc1)c1cccc(C(=O)Oc2ccccc2)c1,,inactive
Cc1cn([C@H]2C=C[C@@H](CO)O2)c(=O)[nH]c1=O,,inactive
CCCCc1nc2cccnc2n1Cc1ccc(-c2ccccc2-c2nnn[nH]2)cc1,,inactive
COC(=O)CCCC(=O)OC,,inactive
CS(=O)(=O)c1ccc([C@@H](C[C@H]2CCC(=O)C2)C(=O)Nc2cnccn2)cc1Cl,,inactive
Cc1cc(SC2=C(O)C[C@@](CCc3ccc(N)cc3)(C(C)C)OC2=O)c(C(C)(C)C)cc1CO,,inactive
NCCOCCOCCN,,inactive
Oc1ccc(O)cc1,,inactive
Cc1ccc(C(C)(C)C)c(O)c1,,inactive
CCc1nc(N)nc(N)c1-c1ccc(Cl)cc1,,inactive

Structure (SMILES),AC50,outcome
CC(=O)OCC(COC(C)=O)OC(C)=O,,inactive
NC1CCCCC1,,inactive
COC(=O)CCC(=O)OC,,inactive
CSc1ccc(Oc2ccc(S(N)(=O)=O)cc2CN(C)C)cc1C,,inactive
OCC(CO)n1cnc(-c2ccc(F)cc2)c1-c1ccnc(Oc2ccccc2)n1,,inactive
CCCCC(CC)CO (stereo not given),,inactive
CN(C)CCCN(C)CCCN(C)C,,inactive
CCCCCCCCCCCCCCCCO,,inactive
CC(N)=O,,inactive
Cn1cnc2c1c(=O)[nH]c(=O)n2C,,inactive
CN(C)C(=O)NC1(c2ccccc2)CCN(CCC[C@]2(c3ccc(Cl)c(Cl)c3)CCCN(C(=O)c3ccccc3)C2)CC1,,inactive
CC(=O)O,,inactive
CC(=O)S[C@H](C(=O)N[C@H]1Cc2ccccc2[C@H]2CCC[C@@H](C(=O)O)N2C1=O)C(C)C,,inactive
CCN(CC)CCOc1ccc(C(=C(Cl)c2ccccc2)c2ccccc2)cc1,,inactive
CCCCCCCCCC[N+](C)(C)[O-],,inactive
CC(C)NCC(O)c1ccc(O)c(O)c1 (stereo not given),,inactive
C=CCc1ccc(OC)c(OC)c1,,inactive
CN(C)CCCN1c2ccccc2Sc2ccc(Cl)cc21,,inactive
CC(C)COC(=O)CCCCC(=O)OCC(C)C,,inactive
CO[C@@H]1COCC[C@@H]1N[C@@H]1CC[C@@](C(=O)N2CCc3ncc(C(F)(F)F)cc3C2)(C(C)C)C1,,inactive
